Laboratory results taken from the supplement of paper PMC8728848.
The sample as a whole holds a higher share of the strongest signals than the screen did.

How the values were obtained:
Assay in all cases: glycan array binding signal (z-score within array); higher = stronger binding
Conditions in all cases: glycan notation: IUPAC condensed, linker removed
Fuc(a1-2)Gal(b1-3)GlcNAc = molecular target: Fuc(a1-2)Gal(b1-3)GlcNAc
How it was run: (§1)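 Glycan array data were curated from 3228 arrays in the Consortium for Functional Glycomics database and kept only where the protein sequence was available. Glycan names were converted to IUPAC-condensed notation, and columns mapping to the same glycan were averaged. The binding signal is a within-array Z-score, averaged across arrays of the same protein sequence at different concentrations or buffers and across linkers. Negative Z-scores can be read as non-binding.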

[1] = molecular target: Fuc(a1-2)Gal(b1-3)GlcNAc(b1-2)Man(a1-3)[Fuc(a1-2)Gal(b1-3)GlcNAc(b1-2)Man(a1-6)]Man(b1-4)GlcNAc(b1-4)[Fuc(a1-6)]GlcNAc
How it was run: as §1

[2] = molecular target: Fuc(a1-2)Gal(b1-3)GlcNAc(b1-3)Gal(b1-4)Glc
How it was run: as §1

[3] = molecular target: Fuc(a1-2)Gal6S(b1-3)GlcNAc
How it was run: as §1

[4] = molecular target: Fuc(a1-2)[Gal(a1-3)]Gal(b1-4)GlcNAc(b1-2)Man(a1-3)[Fuc(a1-2)[Gal(a1-3)]Gal(b1-4)GlcNAc(b1-2)Man(a1-6)]Man(b1-4)GlcNAc(b1-4)GlcNAc
How it was run: as §1

[5] = molecular target: Fuc(a1-2)[Gal(a1-3)]Gal(b1-4)GlcNAc(b1-3)[Fuc(a1-2)[Gal(a1-3)]Gal(b1-4)GlcNAc(b1-6)]GalNAc
How it was run: as §1

[6] = molecular target: Fuc(a1-2)[Gal(a1-3)]Gal(b1-4)GlcNAc(b1-6)GalNAc
How it was run: as §1

[7] = molecular target: Fuc(a1-2)[GalNAc(a1-3)]Gal(b1-3)GlcNAc(b1-2)Man(a1-3)[Fuc(a1-2)[GalNAc(a1-3)]Gal(b1-3)GlcNAc(b1-2)Man(a1-6)]Man(b1-4)GlcNAc(b1-4)GlcNAc
How it was run: as §1

[8] = molecular target: Fuc(a1-2)[GalNAc(a1-3)]Gal(b1-4)GlcNAc(b1-2)Man(a1-3)[Fuc(a1-2)[GalNAc(a1-3)]Gal(b1-4)GlcNAc(b1-2)Man(a1-6)]Man(b1-4)GlcNAc(b1-4)[Fuc(a1-6)]GlcNAc
How it was run: as §1

[9] = molecular target: Fuc(a1-2)[GalNAc(a1-3)]Gal(b1-4)GlcNAc(b1-3)Gal(b1-4)GlcNAc(b1-3)Gal(b1-4)GlcNAc
How it was run: as §1

[10] = molecular target: Fuc(a1-3)[Gal(b1-4)]GlcNAc(b1-3)Gal(b1-3)[Fuc(a1-4)]GlcNAc
How it was run: as §1

[11] = molecular target: Fuc(a1-3)[Gal3S(b1-4)]GlcNAc6S
How it was run: as §1

Fuc(a1-4)GlcNAc = molecular target: Fuc(a1-4)GlcNAc
How it was run: as §1

Gal(a1-2)Gal = molecular target: Gal(a1-2)Gal
How it was run: as §1

Gal(b1-2)Gal = molecular target: Gal(b1-2)Gal
How it was run: as §1

[12] = molecular target: Gal(b1-3)GlcNAc(b1-3)Gal(b1-4)GlcNAc(b1-2)[Gal(b1-3)GlcNAc(b1-3)Gal(b1-4)GlcNAc(b1-6)]Man(a1-6)[Gal(b1-3)GlcNAc(b1-3)Gal(b1-4)GlcNAc(b1-2)Man(a1-3)]Man(b1-4)GlcNAc(b1-4)[Fuc(a1-6)]GlcNAc
How it was run: as §1

[13] = molecular target: Gal(b1-3)[Fuc(a1-4)]GlcNAc
How it was run: as §1

[14] = molecular target: Gal(b1-3)[Neu5Ac(b2-6)]GalNAc
How it was run: as §1

[15] = molecular target: Gal(b1-4)GlcNAc(b1-2)Man(a1-6)[GlcNAc(b1-2)Man(a1-3)]Man(b1-4)GlcNAc(b1-4)GlcNAc
How it was run: as §1

[16] = molecular target: Gal(b1-4)GlcNAc(b1-3)Gal(b1-4)GlcNAc(b1-2)Man(a1-3)[Gal(b1-4)GlcNAc(b1-3)Gal(b1-4)GlcNAc(b1-2)Man(a1-6)]Man(b1-4)GlcNAc(b1-4)GlcNAc
How it was run: as §1

[17] = molecular target: Gal(b1-4)GlcNAc(b1-3)Gal(b1-4)GlcNAc(b1-3)Gal(b1-4)GlcNAc(b1-2)Man(a1-3)[Gal(b1-4)GlcNAc(b1-3)Gal(b1-4)GlcNAc(b1-3)Gal(b1-4)GlcNAc(b1-2)Man(a1-6)]Man(b1-4)GlcNAc(b1-4)GlcNAc
How it was run: as §1

[18] = molecular target: Gal(b1-4)GlcNAc(b1-3)Gal(b1-4)GlcNAc(b1-3)Gal(b1-4)GlcNAc(b1-3)Gal(b1-4)GlcNAc(b1-3)Gal(b1-4)GlcNAc(b1-2)Man(a1-3)[Gal(b1-4)GlcNAc(b1-3)Gal(b1-4)GlcNAc(b1-3)Gal(b1-4)GlcNAc(b1-3)Gal(b1-4)GlcNAc(b1-3)Gal(b1-4)GlcNAc(b1-2)Man(a1-6)]Man(b1-4)GlcNAc(b1-4)GlcNAc
How it was run: as §1

B1: Als3-41 (Candida albicans) (protein)
chain: KTITGVFNSFNSLTWSNAATYNYKGPGTPTWNAVLGWSLDGTSASPGDTFTLNMPCVFKFTTSQTSVDLTAHGVKYATCQFQAGEEFMTFSTLTCTVSNTLTPSIKALGTVTLPLAFNVGGTGSSVDLEDSKCFTAGTNTVTFNDGGKKISINVDFERSNVDPKGYLTDSRVIPSLNKVSTLFVAPQCANGYTSGTMGFANTYGDVQIDCSNIHVGITKGLNDWNYPVSSESFSYTKTCSSNGIFITYKNVPAGYRPFVDAYISATDVNSYTLSYANEYTCAGGYWQRAPFTLRWTGYRNSDAGSNGIVIVATTRTVTDSTTAVTTLPFDPNRDKTKTIEILKPIPTTTITTSYVGVTTSYLTKTAPIGETATVIVD
Fuc(a1-2)Gal(b1-3)GlcNAc
  glycan array binding signal (z-score): -0.256
[1]
  glycan array binding signal (z-score): -0.306
[2]
  glycan array binding signal (z-score): -0.317
[3]
  glycan array binding signal (z-score): -0.047
[4]
  glycan array binding signal (z-score): -0.283
[5]
  glycan array binding signal (z-score): 1.91
[6]
  glycan array binding signal (z-score): -0.229
[7]
  glycan array binding signal (z-score): -0.203
[8]
  glycan array binding signal (z-score): -0.001
[9]
  glycan array binding signal (z-score): 1.63
[10]
  glycan array binding signal (z-score): -0.315
[11]
  glycan array binding signal (z-score): 1.6
Fuc(a1-4)GlcNAc
  glycan array binding signal (z-score): 7.63
Gal(a1-2)Gal
  glycan array binding signal (z-score): -0.006
Gal(b1-2)Gal
  glycan array binding signal (z-score): -0.182
[12]
  glycan array binding signal (z-score): 0.669
[13]
  glycan array binding signal (z-score): -0.315
[14]
  glycan array binding signal (z-score): -0.359
[15]
  glycan array binding signal (z-score): -0.102
[16]
  glycan array binding signal (z-score): 6.2
[17]
  glycan array binding signal (z-score): 2.56
[18]
  glycan array binding signal (z-score): 1.05
